Among all 48,000 compounds or so, about 13,000 (27%) showed an effect of 50% or more. The list shows a part of the results.

The subject of the assay is Wolbachia pipientis. Nature of the assay: Anti-Wolbachia Cell-Based Screen. The assay is classed as functional. Set-up: scale not given: in the data most compounds retested in dose-response had high values. The note with it: 5 µM.
Consider `COC(=O)N1CCC(NC(=O)c2cc(S(N)(=O)=O)ccc2C)CC1`, for which the “Percent Effect” value was found to be 98.52%.
As for `Cc1ccnc(NC(=O)c2cncc(C3CCNCC3)n2)c1`, the figure is 117.9%.
As for `CCn1c(CN(C)CC(F)(F)F)nc2c(F)cccc21`, the figure is -13.63%.
As for `CN(Cc1ccc(C(=O)O)cc1)C(=O)c1sccc1OC(F)F`, the figure is 7.137%.
Regarding `O=C(NC1CCN(C2CC2)CC1)c1cc(Cl)ccc1-n1cnnn1`, the “Percent Effect” value is -15.3%.
As for `CN(C)c1cc(CNC(=O)c2cnccn2)ccn1`, the “Percent Effect” value was 139.9%.
As to `Cc1nc(-c2cc(C(=O)N3CCN(C)CC3)c3ccccn23)cn1C`, the “Percent Effect” value is 1.368%.
Next, `COC(=O)c1cccc(S(=O)(=O)NC(=O)COC2CCCCC2)c1`: 108.7%.
Take `CCc1noc(C(C)N2CCC(C(=O)Nc3cnn(CC)c3)CC2)n1` (configuration not stated): the “Percent Effect” value is on record as 11.99%.
Next, `Cc1ccc(N2CCN(C(=O)CN3C[C@@H]4CC[C@H]3C4)CC2=O)cc1`: 111.2%; `CCNc1cc2c(nn1)CCN(C(=O)Cc1ccc(C)s1)C2`: 107.9%; `CCOCC(=O)N1CCC2(CC1)COCCN2CCOC.O=C(O)C(F)(F)F`: 1.249%.
As for `Cc1nn(C)c(C)c1OCC(=O)N1CCC(O)(C(F)(F)F)CC1`, the figure is -15.17%; as for `CCN(CC)c1ccc(C2C3=C(COC3=O)Nc3[nH]nc(C)c32)cc1` (configuration not stated), 4.109%; as for `COCC1c2c(cnn2CC2CC2)CCN1Cc1nccs1.O=C(O)C(F)(F)F.O=C(O)C(F)(F)F` (configuration not stated), -17.24%.
On to `CN1CCCN(c2nc(C3CC3)ns2)CC1`, for which the “Percent Effect” value amounted to -64.99%.
Next, `Cc1nc(O)cc([C@@H]2CN(S(=O)(=O)N(C)C)C[C@H]2c2ccccc2F)n1`: 136.9%; `Cn1c(-c2ccccc2)nn(CCNS(=O)(=O)c2ccccc2Cl)c1=O`: -1.369%.
Next, `CN(Cc1cnc(N)nc1)C(=O)C1CCN(C(=O)C2CCCC2)CC1`: -2.189%; `CC(=O)NC1CC(C)(C)Cc2c1cnn2-c1cccc(F)c1` (configuration not stated): 27.72%.
For `O=C(O)C(F)(F)F.O=C(O)C(F)(F)F.c1csc(CN2C[C@@H]3OCCN(CC4CCCO4)[C@@H]3C2)c1` (some centres not stated), the “Percent Effect” value is on record as -7.067%.
In the case of `CS(=O)(=O)N1CCCC(Cc2ccnc3ccncc23)CC1` (configuration not stated), the “Percent Effect” value is given as 72.88%.
Next, `COC(=O)CN(Cc1ccccc1C)C(=O)COCC1CC1`: 5.451%.
Next, `CC(CNC(=O)NCc1ccco1)CC1(C)OCCO1` (configuration not stated): 3.835%.
Next, `N#Cc1cccnc1NCc1ccc(S(=O)(=O)NC2CC2)cc1`: -3.149%; `CC(C)N(C)C(=O)c1ccc(CNc2ncc(C#N)cc2Cl)cc1`: -8.928%; `NC(=O)c1ccc(N2CCCCC2)c(NC(=O)c2cncc(Br)c2)c1`: 8.346%.
`O=C(Cc1ccc(F)cc1)NCCNS(=O)(=O)c1ccc(F)c(F)c1`: the “Percent Effect” value is on record as -6.551%.
As to `Cc1nonc1C1CCCN1C(=O)CCc1cc2n(n1)CCCNC2` (configuration not stated), the “Percent Effect” value was 9.259%.
As for `OC(CN(Cc1ccccc1)Cc1ccccn1)c1cccs1` (configuration not stated), the figure is -16.67%; as for `O=C(CCC(=O)N1CCC(Oc2ncccc2Br)CC1)c1ccccc1`, -8.42%; as for `COCCN1CCC(NC(=O)Nc2cccc(F)c2)C1` (configuration not stated), -22.85%.
Next, `CCN(CC)CC[C@H]1CN(C(=O)c2ccc(F)cc2)CC[C@H]1CC(=O)O`: 0.9693%.
Turning to `CCn1cc(S(=O)(=O)N2CCN(S(=O)(=O)c3ccc(Br)s3)CC2)c(C)n1`, the “Percent Effect” value is listed as 110.7%.
On to `CN(Cc1cc(-c2ccccc2)no1)C1CCCN(c2cccnn2)C1` (configuration not stated), for which the “Percent Effect” value turned out to be -1.752%.
Next, `COc1cccc(S(=O)(=O)CCN2CCCCC2)c1`: 0.4821%; `Cc1c[nH]nc1C1CN(c2ncccn2)CCO1` (configuration not stated): 139.2%.
For `CCSCc1cccc(NC(=O)N(C)Cc2ncnn2C)c1`, the “Percent Effect” value is listed as -22.36%.
Regarding `Cc1ccc(N2CCCN(C(=O)C3(C#N)CCCCC3)CC2)nn1`, the “Percent Effect” value is 12.99%.
Take `CCC(CC)C(=O)NCCc1ccn(-c2ccccc2)n1`: the “Percent Effect” value was determined as 133.4%.
`O=C(NCCCn1cccn1)C1CCC(=O)N(Cc2ccccc2F)C1` (configuration not stated): the “Percent Effect” value was -2.925%.
Take `CN(C)C1CC2(CCN(C(=O)c3csnn3)CC2)c2ccccc21.O=C(O)C(F)(F)F` (configuration not stated): the “Percent Effect” value was -2.029%.
As for `CNC(=O)[C@@H](c1ccccc1OC)N1CCC[C@H]1C(=O)NC1CC1.Cl`, the figure is -3.931%; as for `COC(=O)NC1(C(=O)Nc2ccc(-c3ncc[nH]3)cc2)CCCC1`, 5.421%.
As for `Cc1cc(NS(=O)(=O)c2cnc3onc(C)c3c2)no1`, the figure is -3.715%; as for `CCC(C)(NCc1ncc(C(C)C)o1)c1nccs1` (configuration not stated), -9.094%.
Regarding `CC(=O)N1CCCN(C(=O)NCc2ccccn2)CC1`, the “Percent Effect” value came to -1.258%.
As for `CCC(c1nc(C(C)C)nn1-c1ccncc1C)n1cccn1` (configuration not stated), the figure is -1.289%; as for `CC(=O)N(CCc1ccccc1)CC(=O)NC(C)(C)C#N`, -33.05%.
Next, `Cc1ccc(CN2C[C@H](NC(=O)c3nccn3C)[C@H]3OCCC[C@H]32)o1`: 104.4%.
As for `O=C(O)C(F)(F)F.c1ccc(CN2Cc3nccn3CC(Cn3cccn3)C2)nc1` (configuration not stated), the figure is 97.11%.
In the case of `COc1ccc(CNC(=O)NCCc2csc(C)n2)cn1`, the “Percent Effect” value is on record as 78.6%.

The values above are taken from ChEMBL document CHEMBL3988442, “University of Dundee, Small-Polar-MMV Screening Library” (2021).
